According to PubChem BioAssay AID1508622 (National Center for Advancing Translational Sciences (NCATS), 2021):

Test: Confirmatory qHTS for Identification of Small Molecule Activators of Huntingtin-Antisense Promoter Activity
Details: HEK293 HTT-AS promoter firefly luciferase reporter, 24 h; series mostly up to 57.5 µM; activity change, positive = activation: at the top concentration; active means well fitted activation curve with a large enough effect; inconclusive means small, poorly fitted or top-dose-only effect; inactive means no such curve, though single readings can be large or run the other way
Text: Assay Provider: Russell L. Margolis M.D.
Department Neurology, Johns Hopkins University School of Medicine, Baltimore, MD
Huntington's Disease (HD) is a neurodegenerative disorder caused by a CAG repeat expansion in exon 1 of huntingtin (HTT). While there are currently no disease-modifying treatments for HD, recent efforts have focused on development of nucleotide-based therapeutics to lower HTT expression. As an alternative to siRNA or oligonucleotide methods, we hypothesized that suppression of HTT expression might be accomplished by small molecules that either (1) directly decrease HTT expression by suppressing HTT promoter activity or (2) indirectly decrease HTT expression by increasing the promoter activity of HTT-AS, the gene antisense to HTT that appears to inhibit expression of HTT.
We developed and employed a high throughput screen for modifiers of HTT and HTT-AS promoter activity using luminescent reporter HEK293 cells; of the 52,041 compounds tested, we identified 898 replicable hits. We used a rigorous stepwise approach to assess compound toxicity and the capacity of the compounds to specifically lower huntingtin protein in 5 different cell lines, including HEK293 cells, HD lymphoblastoid cells, mouse primary neurons, HD iPSCs differentiated into cortical-like neurons, and HD hESCs. We found no compounds which were able to lower huntingtin without lowering cell viability in all assays, though the potential efficacy of a few compounds at non-toxic doses could not be excluded.
SEQUENCE No. (1, 2, 3, etc.); […] (e.g., Cells, Incubation, Reagent, etc.); VALUE and DESCRIPTION.
1; Reagent; 4 uL; 2,500 Hek293 luciferase reporter cells per wells
3; Compound; 23 nL; Control inhibitor / compound library
5; Reagent; 2.5 uL; Firefly Luc reagent; Dual-Glo Luciferase Reporter Assay System (Promega)
6; Time; 10 min; room temperature incubation
7; Detection; Luminescence; FLuc
NOTES (numbers refer to sequence above)
1; High-throughput screening, measuring luminescence from a Hek293 luciferase reporter, was performed in 1,536 well white-walled tissue-culture treated plates. 2,500 cells were plated in 4 uL of Opti-MEM per well using a Multidrop Combi Reagent Dispenser (ThermoFisher).
2; Assay plates were cultured for 24 hours.
3; Control inhibitor (PTC124; final concentration of 50 uM) and compound library (at final concentrations of 460 nM - 57.5 uM) were added to the assay plate using the Kalypsis Pintool Robotic System equipped with 1536 pinheads.
4; Cells were then incubated for 24 hours at 37C prior to luminescence measurements.
5; In all cases, luminescence was measured using the Dual-Glo Luciferase Reporter Assay System (Promega) following the manufacturer's instructions.
6; Room temperature incubation.
7; Luminescence signal was obtained using the PerkinElmer ViewLux plate reader. Results were normalized to vehicle control (0% activity) and zero RLU (-100% activity).

Activity change, positive = activation, inactive:
COc1cccc(C2=CC(c3cc(Br)ccc3F)n3nnnc3N2)c1 (stereo not given) -35.3%
CCc1ccc(CN(Cc2ccco2)C(=O)COc2ccccc2Cl)cc1 -8.92%
O=C(CSc1nc(-c2cccc(F)c2)[nH]c1-c1ccccc1)Nc1ccc2c(c1)OCCO2 -39%
COc1ccc(Nc2nc(-c3ccc(C)cc3)nc3ccccc23)c(OC)c1 19%
CCN(Cc1ccccc1)C(=O)C1CCN(S(=O)(=O)c2c(C)noc2/C=C/c2ccc(C)cc2)CC1 -5.97%
COC(=O)C1=C(CS(=O)(=O)c2ccc(C)cc2C)NC(=O)NC1c1ccc(C)cc1 (stereo not given) -41.9%
CCCCOc1ccc(C(=O)Nc2ccc3c(c2)CCCN3C(=O)c2cccs2)cc1 -56.3%
CCOC(=O)C1CCCN(C(=O)Cn2ncc3c(C)n(Cc4ccc(F)cc4)c(C)c3c2=O)C1 (stereo not given) -48.6%
COc1ccc(C2=CC(c3ccc(F)cc3)n3ncc(C(=O)Nc4ccc(C)cc4)c3N2)cc1 (stereo not given) -18.3%
CCc1ccc(NC(=O)C2CCCN(S(=O)(=O)c3ccc(F)cc3)C2)cc1 (stereo not given) -27.7%
CC(C)C(=O)N1c2ncnn2C2(CCCCC2)[C@@H]2CCCC[C@@H]21 -18.3%
CCN(C(=O)c1cc2c(s1)-c1ccccc1OC2)c1cccc(C(F)(F)F)c1 -30.3%
O=C(O)c1ccc2c(c1)N(Cc1ccc(F)cc1)C(=O)c1ccccc1S2=O (stereo not given) -12.5%
Cc1ccccc1OCC(=O)Nc1ccccc1C(=O)OCc1cc(=O)n2c(C)csc2n1 29.6%
COc1ccc(-c2noc(N3CCN(c4cccc(Cl)c4)CC3)n2)cc1OC -54.7%
Cc1ccc(C)c(NC(=O)CSc2nnc(-c3cc4occc4n3C)n2-c2ccccc2C)c1 -19.7%
CCCCN1CC(c2nc3ccccc3n2CCCCOc2ccccc2C)CC1=O (stereo not given) -45.6%
COc1ccc(C)cc1NS(=O)(=O)c1ccc(-c2cnc(C3CC3)o2)cc1 -91.7%
COc1ccc(CNC(=O)c2ccc3c(c2)CCN3S(=O)(=O)c2ccc(Cl)cc2)cc1 -23.1%
COc1ccc(C)cc1NC(=O)Cn1c(=O)cc(C)c2c(C)nn(C)c21 -94.4%
Cc1ccc(S(=O)(=O)n2nc(-c3ccccc3)nc2NCc2ccccc2Cl)cc1 -23.3%
Cc1ccc(C)c(NC(=O)Cn2c(-c3nonc3N)nc3ccccc32)c1 -5.46%
COc1ccc(-c2nc3sc(CCNS(=O)(=O)c4ccc(F)c(C)c4)c(C)n3n2)cc1 -26.6%
Cc1ccc(NCc2cccn2-c2nnc(N3CCC(C(=O)NCc4ccc(OC(C)C)cc4)CC3)s2)cc1 -53.3%
CCc1ccc(NC(=O)c2ccc(F)c(S(=O)(=O)N3CCc4ccccc4C3)c2)cc1 -90.5%
CCOc1ccc(S(=O)(=O)N(C(C)=O)c2ccc3oc(C)c(C(=O)OC)c3c2)cc1 -92.6%
CCc1ccc(NC(=O)c2ccc(F)c(S(=O)(=O)N(C)C3CCCCC3)c2)cc1 -93.9%
COc1cc(OC)cc(C(=O)Oc2c(Sc3ccccc3)c(C)nn2C(C)(C)C)c1 -27%
Cc1ccc(NC(=O)c2ccc(F)c(S(=O)(=O)NCCc3ccccc3)c2)cc1F -94.3%
CN(C)CCNC(=O)C1CCN(Cc2cc3ccccc3n2Cc2ccccc2)CC1 -18.7%
CCCCN1CC(c2nc3ccccc3n2CCCCOc2ccc(C)c(C)c2)CC1=O (stereo not given) -42.6%
CCOc1ccc(NC(=O)CN(c2ccc(Cl)cc2C)S(=O)(=O)c2ccccc2)cc1 -35.9%
Cc1cc(C)c(NS(=O)(=O)c2ccc(-c3cnc(C4CC4)o3)cc2)c(C)c1 -43.6%
Cc1ccc(CNC(=O)c2ccc(CSc3nc4ccncc4n3Cc3ccc(C)cc3)cc2)cc1 -18.4%
Cc1nc(-c2ccc(Cl)cc2)sc1CCNC(=O)Cc1ccc(F)cc1 -61.8%
CCS(=O)(=O)c1ccc(C(=O)N2CCN(c3nc4c(OC)ccc(C)c4s3)CC2)cc1 -43%
CCc1ccc2oc(C(=O)NCCc3ccc(OC)c(OC)c3)cc(=O)c2c1 -49.8%
CCc1ccc(CNC(=O)Cn2ccc3cc(S(=O)(=O)N4CCCCCC4)ccc32)cc1 -33.5%
CC(C)c1ccc(CNC(=O)c2ccc(N3CCCC3)c(NC(=O)NCc3ccc(F)cc3)c2)cc1 -21.6%
Cc1ccc(CNC(=O)Nc2cc(C(=O)NCc3ccc(C(C)C)cc3)ccc2N2CCCC2)cc1 -94.6%
